Inconclusive results are not listed. The source made the active and inactive calls. The call rests on the fitted dose curve; in most records, active means well fitted cell-killing curve with a large enough effect; inconclusive means small, poorly fitted or top-dose-only effect, or effect the other way; inactive means flat fitted curve, though single readings scatter.
Tests used:
Experiment in all cases: Primary qHTS to identify gynecologic anti-cancer compounds using libraries of approved drugs and bioactive compounds (AID 1345084); further: nearly all actives have a fitted effect of over 55% in size
Settings in all cases: Gynecologic cancer cell panel viability, ATPlite luminescence, 48 h; series mostly up to 57.5 µM
[1] = system: JEG-3
Summary of the method: (§1)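 In this quantitative HTS, cell killing is estimated from loss of ATP-dependent luciferase light. Cells see five compound concentrations over a 48 h exposure.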

[2] = system: OV90
Summary of the method: as §1

[3] = system: PA-1
Summary of the method: as §1

[4] = system: SKOV3
Summary of the method: as §1

[5] = system: Tov-21-G
Summary of the method: as §1

[6] = system: Tov112D
Summary of the method: as §1
On the % scale 0 is the no-effect control and ±100 the full control effect; potency means the concentration at half of the fitted maximal effect.

CN=C(N)NCCCCC/C=C(/C)CC(C)C1OC(=O)C(C)C(O)/C=C/C(C)C(O)CC(O)C(C)C(O)CCC(C)C(O)CC2(O)OC(CC(OC(=O)CC(=O)O)CC(O)CC(O)C(C)C(O)/C(C)=C/CCC1C)CC(O)C2O (centres undefined)
inactive: activity change, negative = cytotoxicity [1] 16% [at 11.6 µM] | activity change, negative = cytotoxicity [2] 7.81% [at 11.6 µM] | activity change, negative = cytotoxicity [3] 16.3% [at 11.6 µM] | activity change, negative = cytotoxicity [4] 0% [at 11.6 µM] | activity change, negative = cytotoxicity [5] 3.06% [at 11.6 µM] | activity change, negative = cytotoxicity [6] -6.61% [at 11.6 µM]

COc1cc2c(cc1OC)CC(=O)N(CCCNC[C@H]1Cc3cc(OC)c(OC)cc31)CC2
inactive: Potency [1] | Potency [2] | Potency [3] | Potency [4] | Potency [5] | Potency [6]

CCc1c(C)nc2c(-c3cnn(-c4cc(CO)ccn4)c3)c[nH]n2c1=O
inactive: Potency [1] | Potency [2] | Potency [3] | Potency [4] | Potency [5] | Potency [6]

C=C[C@]1(C)C=C2CCC3C(C)(CCC[C@@]3(C)C(=O)O)C2CC1 (some centres undefined)
inactive: Potency [1] | Potency [2] | Potency [3] | Potency [4] | Potency [5] | Potency [6]

C=C1C[C@]23C[C@H]1CC[C@H]2[C@]1(C)CCC[C@@](C)(C(=O)O)[C@H]1[C@@H]3C(=O)O
inactive: Potency [1] | Potency [2] | Potency [3] | Potency [4] | Potency [5] | Potency [6]

O=C(O)/C=C/c1ccc(-c2ccc(O)c(C34CC5CC(CC(C5)C3)C4)c2)cc1
active: Potency [1] 2820 nM | Potency [2] 10000 nM | Potency [3] 2240 nM | Potency [4] 631 nM | Potency [5] 794 nM | Potency [6] 1410 nM

COC1CC(O[C@H]2CC[C@@]3(C)C(=CC[C@]4(O)C3[C@H](OC(C)=O)[C@@H](OC(=O)c3ccccc3)[C@]3(C)[C@@H](C(C)=O)CC[C@@]34O)C2)OC(C)C1OC1CC(OC)C(OC2CC(OC)C(OC3OC(C)C(OC4OC(CO)C(O)C(O)C4O)C(OC)C3O)C(C)O2)C(C)O1 (some centres undefined)
inactive: activity change, negative = cytotoxicity [1] -8.02% [at 6.55 µM] | activity change, negative = cytotoxicity [2] 7.55% [at 6.55 µM] | activity change, negative = cytotoxicity [3] -5.59% [at 6.55 µM] | activity change, negative = cytotoxicity [4] 11% [at 6.55 µM] | activity change, negative = cytotoxicity [5] -0.609% [at 6.55 µM] | activity change, negative = cytotoxicity [6] 2.04% [at 6.55 µM]

COc1c2c(c(C)c3c1C(=O)OC3)OC1(C)CC(O)C34OC(OC)(CC(OC(C)=O)C3(C)C1C2)OC4(C)C (centres undefined)
inactive: Potency [1] | Potency [2] | Potency [3] | Potency [4] | Potency [5] | Potency [6]

CC(/C=C/C1=CC2=CC(=O)C(C)(O)C(O)C2=CO1)=C\C(C)CCO (centres undefined)
inactive: Potency [1] | Potency [2] | Potency [3] | Potency [4] | Potency [5] | Potency [6]

O=C(O)c1cn(C2CC2)c2cc(N3C[C@@H]4C[C@H]3CN4)c(F)cc2c1=O
inactive: Potency [1] | Potency [2] | Potency [3] | Potency [4] | Potency [5] | Potency [6]

COc1ccc(-c2nc(-c3ccc(-c4cccc(Cl)c4)o3)[nH]c2-c2ccc(OC)cc2)cc1
inactive: Potency [1] | Potency [2] | Potency [3] | Potency [4] | Potency [5] | Potency [6]

C=C1[C@H](OC(C)=O)[C@H]2[C@@H](OC(C)=O)[C@](C)(OC(C)=O)C[C@]2(OC(C)=O)C(=O)[C@H](C)/C=C/C(C)(C)C(=O)[C@H](OC(=O)C(C)CC)[C@H]1OC(C)=O (some centres undefined)
inactive: Potency [1] | Potency [2] | Potency [3] | Potency [4] | Potency [5] | Potency [6]

Cc1cccc(-c2[nH]c(Cc3cccc(C(N)=O)c3)nc2-c2ccc3nccnc3c2)n1
inactive: Potency [1] | Potency [2] | Potency [3] | Potency [4] | Potency [5] | Potency [6]

C=C(C)C1CCC2(C(=O)O[C@@H]3O[C@H](CO[C@@H]4O[C@H](CO)[C@@H](O)[C@H](O)[C@H]4O)[C@@H](O)[C@H](O[C@@H]4O[C@@H](C)[C@H](O)[C@@H](O)[C@H]4O)[C@H]3O)CCC3(C(=O)O)C(CCC4C5(C)CCC(O)C(C)(C)C5CCC43C)C12 (some centres undefined)
inactive: activity change, negative = cytotoxicity [1] 18.7% [at 11.6 µM] | activity change, negative = cytotoxicity [2] 15.5% [at 11.6 µM] | activity change, negative = cytotoxicity [3] -1.76% [at 11.6 µM] | activity change, negative = cytotoxicity [4] -5.29% [at 11.6 µM] | activity change, negative = cytotoxicity [5] 9.18% [at 11.6 µM] | activity change, negative = cytotoxicity [6] 11.4% [at 11.6 µM]

CN[C@@H]1[C@H](O[C@H]2[C@H](O[C@@H]3[C@@H](O)[C@H](O)[C@@H](N=C(N)N)[C@H](O)[C@H]3N=C(N)N)O[C@@H](C)[C@]2(O)C=O)O[C@@H](CO)[C@H](O)[C@H]1O
inactive: Potency [1] | Potency [2] | Potency [3] | Potency [4] | Potency [5] | Potency [6]

C[C@]12C=C[C@@]3(CCC4[C@](C)(CO)CCC[C@@]4(C)C3CC1)C2 (some centres undefined)
inactive: Potency [1] | Potency [2] | Potency [3] | Potency [4] | Potency [5] | Potency [6]

COC(=O)/C=C/C12COC(C)(C)C1C(O)C(OC(C)=O)C1(C)C2CCC2(C)C(c3ccoc3)OC(=O)C3OC321 (centres undefined)
inactive: Potency [1] | Potency [2] | Potency [3] | Potency [4] | Potency [5] | Potency [6]

COC(=O)C1(C)CCC2(C(=O)O)CCC3(C)C(=CCC4C5(C)CC(O)C(OC6OCC(O)C(O)C6O)C(C)(CO)C5CCC43C)C2C1 (centres undefined)
inactive: Potency [1] | Potency [2] | Potency [3] | Potency [4] | Potency [5] | Potency [6]

CC1(C)CC[C@]2(C(=O)O[C@@H]3O[C@H](CO)[C@@H](O)[C@H](O)[C@H]3O)CC[C@]3(C)C(=CCC4[C@@]5(C)C[C@@H](O)[C@H](O)[C@](C)(C=O)C5CC[C@]43C)[C@@H]2[C@@H]1O (some centres undefined)
inactive: Potency [1] | Potency [2] | Potency [3] | Potency [4] | Potency [5] | Potency [6]

CCNC(=O)Nc1ncc(-c2cc(-c3c(C)cc(OC)cc3C)nc(-c3cnccn3)n2)s1
inactive: Potency [1] | Potency [2] | Potency [3] | Potency [4] | Potency [5] | Potency [6]

O=C(O)c1c(O)c(-c2ccccc2)nc2ccccc12
inactive: Potency [1] | Potency [2] | Potency [3] | Potency [4] | Potency [5] | Potency [6]

C=C1C[C@]23C[C@H]1CC[C@H]2C1=C[C@H]2OC(=O)[C@@](C)([C@H]1[C@@H]3C(=O)O)[C@H]2O
inactive: Potency [1] | Potency [2] | Potency [3] | Potency [4] | Potency [5] | Potency [6]

COc1cc(O)c2c(c1)C1=C[C@H](O)[C@@H](O)C[C@]1(C)OC2=O
inactive: Potency [1] | Potency [2] | Potency [3] | Potency [4] | Potency [5] | Potency [6]

CC1(C)CC2C=C(C(=O)O)C3COC(=O)C(O)(CO)C23C1 (centres undefined)
inactive: Potency [1] | Potency [2] | Potency [3] | Potency [4] | Potency [5] | Potency [6]
